Screening results as filed in PubChem.
TRHR agonist = activates the human TRH receptor; P34981; TRHR cells, calcium flux fluo-8, FDSS agonist mode; activation, % at 2 µM; 0.18% of 360,000 active; AID 493084; also: 0% is about no effect
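In this calcium-flux screen, cells bearing human TRHR are dye-loaded with fluo-8, baselined for 10 cycles, then exposed to library compounds; positive kinetic calcium responses during the agonist phase mark hits, with TRH as control.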
Epigenetic derep = epigenetic control regulation, reporter derepression; murine LDR cells, GFP reporter derepression, 30 h; Potency, µM (series often up to 53.9 µM), for inactives: top-dose GFP activation, usual class: activators; 0.2% of 280,000 active; AID 1865; active = well fitted activation curve with a large enough effect; inconclusive = small, poorly fitted or top-dose-only effect; also: potency is read from the fitted curve at half-maximal effect; % of control where 0% means no effect; nearly all actives have a fitted effect of over 60% in size
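Readout is the number of GFP-expressing murine LDR cells, counted by cytometry following washing. Cells were treated with compound for 30 h at 37 C; the stably integrated CMV-GFP locus is normally silent.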
D1 agonist = agonists of human D1 dopamine receptor. P21728. HEK293 T-REx D1 cells, calcium flux, agonist mode. activation, % at 2 µM. 1% of 360,000 active. AID 504660; also: 0% is about no effect
Target sequence (P21728 whole entry, looked up): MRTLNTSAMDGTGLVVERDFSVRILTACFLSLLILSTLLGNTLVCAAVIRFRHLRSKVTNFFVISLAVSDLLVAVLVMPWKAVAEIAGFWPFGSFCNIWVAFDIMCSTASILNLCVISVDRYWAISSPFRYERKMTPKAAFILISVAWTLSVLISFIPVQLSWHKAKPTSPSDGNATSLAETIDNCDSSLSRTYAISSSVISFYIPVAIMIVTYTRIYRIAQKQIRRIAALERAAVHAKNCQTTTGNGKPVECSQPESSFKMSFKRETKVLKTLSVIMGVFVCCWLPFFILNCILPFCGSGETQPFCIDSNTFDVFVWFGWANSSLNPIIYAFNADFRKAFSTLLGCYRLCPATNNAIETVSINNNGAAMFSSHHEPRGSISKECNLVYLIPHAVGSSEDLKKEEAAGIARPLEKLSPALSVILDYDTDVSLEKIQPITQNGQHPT
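Inducible HEK293 T-REx D1 cells, force-coupled to calcium signalling, were plated at 4000 cells/well with tetracycline and held overnight at 30 C. After no-wash calcium dye loading, compound-evoked calcium rise over 180 s flagged agonists.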
D1 antag = blocks dopamine activation of the human D1 receptor. HEK293 TREx D1 cells, calcium flux, dopamine EC80; hits give low values. activity change, negative = inhibition, % at 10 µM. 3.2% of 360,000 active; in the data active = activity change below about -30%; also: % is scaled to controls: 0 for no effect and ±100 for the full control effect
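Tetracycline-induced HEK293 Trex D1 cells, force-coupled to calcium, dye-loaded; compounds added and read 180 s, then EC80 dopamine added and calcium flux tracked kinetically another 180 s.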
TRHR enhancer = allosteric enhancers of human TRH receptor | enhancement, % at 2 µM | AID 493056 | P34981 | TRHR cells, fluo-8 calcium fluorescence, EC20 TRH enhancement | 0.66% of 360,000 active; in the data active = enhancement above about 30%; also: 0% is about no effect
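TRHR-expressing cells loaded with fluo-8 calcium dye were read kinetically (ex 480/em 530) during compound addition, then stimulated with an EC20 of TRH (10 nM final). Enhancement of the Gq-mediated intracellular calcium response was scored.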
D1 potentiator = enhances dopamine response at the human D1 receptor | AID 504651 | potentiation, % at 10 µM | HEK293 TREx D1 cells, calcium flux, dopamine EC20 potentiation | 0.036% of 360,000 active; in the data active = potentiation above about 30%; also: 0% is about no effect
* hit, by the source's call. An excerpt weighted towards active compounds, which were near 4.6% of everything screened. Rule as the data show it, unless noted: active = activation above about 30%; inactive = the rest.

How did COc1cccc(-n2c(SC)nnc2-c2cnccn2)c1 do in these assays?
TRHR agonist: 0; Epigenetic derep: -1%; D1 agonist: 1; D1 antag: -45*; TRHR enhancer: -6; D1 potentiator: -2

What do the screens show for `O=C(Nc1ccc(F)cc1F)C1CCN(S(=O)(=O)c2ccc3[nH]c(=O)ccc3c2)CC1`?
TRHR agonist: 0; Epigenetic derep: 6%; D1 agonist: 0; D1 antag: -2; TRHR enhancer: -8; D1 potentiator: -4

Results for COc1cc(NC(=O)Nc2ccccc2OC)c(OC)cc1NC(=O)CN1CCCCC1 ?
TRHR agonist: -1; Epigenetic derep: 0%; D1 agonist: 1; D1 antag: -32*; TRHR enhancer: 4; D1 potentiator: -12

How did Cc1ccc(NC(=O)Cn2c(CCC(=O)O)ccc2-c2cccs2)cc1Cl do in these assays?
TRHR agonist: 0; Epigenetic derep: 0%; D1 agonist: 2; D1 antag: -69*; TRHR enhancer: 24; D1 potentiator: -15

What do the screens show for `O=C(Nc1ccc([N+](=O)[O-])cc1)c1ccccc1F`?
TRHR agonist: -1; Epigenetic derep: 0%; D1 agonist: 2; D1 antag: -17; TRHR enhancer: -3; D1 potentiator: -9

How did Cc1ccccc1Cn1c(COc2ccc(Cl)cc2)nc2ccccc21 do in these assays?
TRHR agonist: -1; Epigenetic derep: 3%; D1 agonist: 62*; D1 antag: -65*; TRHR enhancer: 3; D1 potentiator: -3

How did NC(=O)c1ccc(NC(=O)COC(=O)CCCc2c[nH]c3ccccc23)cc1 do in these assays?
TRHR agonist: 1; Epigenetic derep: 0%; D1 agonist: 2; D1 antag: -30*; TRHR enhancer: -3; D1 potentiator: -1

How did CCC(C(=O)OCC(=O)NC(=O)c1ccccc1)c1ccccc1 (centres undefined) do in these assays?
TRHR agonist: -1; D1 agonist: 70*; D1 antag: -10; TRHR enhancer: -2; D1 potentiator: -5

How did CCC(Sc1nc2cc(OC)c(OC)cc2c(=O)n1Cc1ccc(Cl)cc1)C(=O)NCCOC (centres undefined) do in these assays?
TRHR agonist: 0; Epigenetic derep: 0%; D1 agonist: 0; D1 antag: 0; TRHR enhancer: -6; D1 potentiator: -2

What do the screens show for `Cc1cc(C)cc(NC(=O)c2cc(S(=O)(=O)N3CCCC3)ccc2F)c1`?
TRHR agonist: -1; Epigenetic derep: 4%; D1 agonist: -2; D1 antag: -13; TRHR enhancer: -2; D1 potentiator: 2

How did COC(=O)CNc1c(-c2ccccc2)nc2ccc(Br)cn12 do in these assays?
TRHR agonist: -2; Epigenetic derep: 1%; D1 agonist: 0; D1 antag: 10; TRHR enhancer: 38*; D1 potentiator: 2

Results for COc1ccc(CNCc2ccc3c(c2)n(C)c(=O)n3C)cc1 ?
TRHR agonist: 1; Epigenetic derep: 2%; D1 agonist: 3; D1 antag: 3; TRHR enhancer: 2; D1 potentiator: 0

How did CN(C)CCNC(=O)c1cc2c(s1)-c1ccc(Cl)cc1SC2 do in these assays?
TRHR agonist: 5; D1 agonist: 16; D1 antag: -48*; TRHR enhancer: -10; D1 potentiator: -9

Results for COc1ccc(C(c2c(O)cc(C)n(Cc3ccco3)c2=O)N2CCN(c3ccccc3)CC2)cc1 (centres undefined) ?
TRHR agonist: 0; Epigenetic derep: -3%; D1 agonist: 0; D1 antag: 7; TRHR enhancer: -4; D1 potentiator: -1

What do the screens show for `CCOC(=O)c1cc(C)n(CC2CCC(C(=O)Nc3ccc(C(C)=O)cc3)CC2)c1C` (centres undefined)?
TRHR agonist: 1; Epigenetic derep: 1%; D1 agonist: 6; D1 antag: -25; TRHR enhancer: 13; D1 potentiator: -2

Results for Clc1ccc2[nH]c3c(c2c1)CNCC3 ?
TRHR agonist: 1; D1 agonist: 8; D1 antag: -48*; TRHR enhancer: 38*; D1 potentiator: -25

How did O=C(Cn1cnc2ccccc2c1=O)c1ccccc1 do in these assays?
TRHR agonist: 1; Epigenetic derep: -1%; D1 agonist: 1; D1 antag: -7; TRHR enhancer: -4; D1 potentiator: 1

How did CCOC(=O)c1cccc(NC(=O)CCc2c(C)nn(-c3ccc(N4CCCC4)nn3)c2C)c1 do in these assays?
TRHR agonist: -1; Epigenetic derep: 0%; D1 agonist: 1; D1 antag: -21; TRHR enhancer: -8; D1 potentiator: -7

How did Cc1ccc(Cn2ccc(NC(=O)CCSc3nc(-c4ccco4)cc(C(F)(F)F)n3)n2)cc1 do in these assays?
TRHR agonist: 1; Epigenetic derep: -2%; D1 agonist: 4; D1 antag: 5; TRHR enhancer: 39*; D1 potentiator: -3

Results for Cc1cc(C=C2C(=O)c3ccccc3C2=O)c(C)n1-c1ccccc1 ?
TRHR agonist: 6; Epigenetic derep: 1%; D1 agonist: 33*; D1 antag: -1; TRHR enhancer: -9; D1 potentiator: -3

How did Cc1ccc(OCCn2c(COc3ccc(Cl)cc3)nc3ccccc32)cc1 do in these assays?
TRHR agonist: 5; Epigenetic derep: -1%; D1 agonist: 47*; D1 antag: -18; TRHR enhancer: 9; D1 potentiator: -6

What do the screens show for `COc1cccc(/C=C/C(=O)NNC(=O)c2ccncc2)c1OC`?
TRHR agonist: 0; D1 agonist: 100*; D1 antag: -39*; TRHR enhancer: -1; D1 potentiator: -3

How did COC(=O)c1ccccc1NC(=O)CSc1ncccn1 do in these assays?
TRHR agonist: -1; Epigenetic derep: 0%; D1 agonist: 4; D1 antag: 5; TRHR enhancer: 0; D1 potentiator: -7

What do the screens show for `CC(=O)c1ccc(NC(=O)Cn2ncc3c(C)n(Cc4ccc(F)cc4)c(C)c3c2=O)cc1`?
TRHR agonist: 0; Epigenetic derep: inconclusive; D1 agonist: 4; D1 antag: -3; TRHR enhancer: 4; D1 potentiator: -2

How did COc1ccc(CCn2c(N)cc(=O)[nH]c2=S)cc1OC do in these assays?
TRHR agonist: 0; Epigenetic derep: 0%; D1 agonist: 0; D1 antag: -10; TRHR enhancer: -8; D1 potentiator: -10

Results for Cc1cccc(N2CCN(C(=O)Nc3cn(CC(C)C)c(=O)c4ccccc34)CC2)c1C ?
TRHR agonist: -1; Epigenetic derep: -1%; D1 agonist: 2; D1 antag: 10; TRHR enhancer: -9; D1 potentiator: -2

How did COc1ccc(-c2noc(COc3ccc(Br)cc3C)n2)cc1OC do in these assays?
TRHR agonist: 0; Epigenetic derep: 0%; D1 agonist: 33*; D1 antag: 2; TRHR enhancer: 28; D1 potentiator: -1
